Screening data deposited in PubChem by National Center for Advancing Translational Sciences (NCATS).
TGFb SMAD3 inh: qHTS for Inhibitors of TGF-b; HepG2 CAGA-GFP TGF-b/SMAD3 reporter, GFP fluorescence, 18 h; TGF-beta stimulated, 500 pg/mL final; Potency, µM (doses to about 46.1 µM), for inactives: at the top dose activity, negative = inhibition, actives largely listed as inhibitors; 1.2% of 410,000 active; note: potency is the fitted concentration of half-maximal effect; % is set by controls: 0 for no effect and ±100 for the full control effect; nearly all actives have a fitted effect of over 65% in size
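GFP signal (ex488/em500-530) from TGF-beta-stimulated HEPG2 CAGA-GFP cells, 500 pg/mL final, 18 h at 37 degrees C in DMEM plus 1% FBS, normalized to unstimulated and DMSO-stimulated controls.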
IL1B secr inh: qHTS for Inhibitors of Inflammasome Signaling: IL-1-beta AlphaLISA Primary Screen; THP-1 LPS/ATP IL-1B secretion, AlphaLISA, 16 h; stronger effect = lower value; activity change, % at 57.5 µM; 4.7% of 360,000 active; AID 743279, 2014; in the data active = activity change below about -50%; inconclusive = mostly about -30% to -49%; note: % is set by controls: 0 for no effect and ±100 for the full control effect
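Secreted IL-1B measured by AlphaLISA bead assay after 16 h compound exposure of THP-1 cells; compounds (final up to 57.5 uM) added 1 h before LPS (250 ng/mL) and ATP (1.25 mM) stimulation; lower signal means less secretion.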
HepG2 viability: qHTS for Inhibitors of TGF-b: Cytotox Counterscreen; HepG2 CAGA-GFP viability, ATP luminescence, 18 h; Potency, µM (highest dose often 46.1 µM), without a hit: top-dose activity change, negative = cytotoxicity, usual class: cytotoxic; 0.76% of 410,000 active; note: potency is the fitted concentration of half-maximal effect
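HepG2 CAGA-GFP cells (1000/well, DMEM with 1% FBS) received compound, then TGF-beta at 500 pg/mL final, and were incubated 18 hours at 37 degrees C. Viability was read by CellTiter-Glo luminescence. Media-only wells were set as complete cell-killing and DMSO as no toxicity.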
TDP1 cell noCPT: qHTS for Inhibitors of human tyrosyl-DNA phosphodiesterase 1 (TDP1): qHTS in cells in absence of CPT. 15% of 420,000 active. DT40 Tdp1-/- hTDP1 cells, no CPT, ATP luminescence, 48 h. Potency, µM (top dose mostly 46.2 µM), for inactives: at the highest dose activity change, negative = growth inhibition, actives largely listed as inhibitors; note: potency is the fitted concentration of half-maximal effect; % is set by controls: 0 for no effect and ±100 for the full control effect; nearly all actives have a fitted effect of over 55% in size
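Growth kinetics read by CellTiter-Glo luminescence after ≥48 hr at 37 °C. Cells: DT40 Tdp1-/- stably carrying human TDP1, 400 per well, compound exposure in the absence of CPT (DMSO vehicle).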
TDP1 inh: qHTS Assay for Inhibitors of Tyrosyl-DNA Phosphodiesterase (TDP1); recombinant TDP1, AlphaScreen DNA substrate cleavage; Tyrosyl-DNA phosphodiesterase 1 (Homo sapiens), Q9NUW8; 0.28% of 350,000 active; Potency, µM (doses to about 130 µM), without a hit: at the highest dose activity change, negative = inhibition, usual class: inhibitors; note: potency is the fitted concentration of half-maximal effect; % is set by controls: 0 for no effect and ±100 for the full control effect; nearly all actives have a fitted effect of over 40% in size
Target sequence (Q9NUW8 whole entry, looked up): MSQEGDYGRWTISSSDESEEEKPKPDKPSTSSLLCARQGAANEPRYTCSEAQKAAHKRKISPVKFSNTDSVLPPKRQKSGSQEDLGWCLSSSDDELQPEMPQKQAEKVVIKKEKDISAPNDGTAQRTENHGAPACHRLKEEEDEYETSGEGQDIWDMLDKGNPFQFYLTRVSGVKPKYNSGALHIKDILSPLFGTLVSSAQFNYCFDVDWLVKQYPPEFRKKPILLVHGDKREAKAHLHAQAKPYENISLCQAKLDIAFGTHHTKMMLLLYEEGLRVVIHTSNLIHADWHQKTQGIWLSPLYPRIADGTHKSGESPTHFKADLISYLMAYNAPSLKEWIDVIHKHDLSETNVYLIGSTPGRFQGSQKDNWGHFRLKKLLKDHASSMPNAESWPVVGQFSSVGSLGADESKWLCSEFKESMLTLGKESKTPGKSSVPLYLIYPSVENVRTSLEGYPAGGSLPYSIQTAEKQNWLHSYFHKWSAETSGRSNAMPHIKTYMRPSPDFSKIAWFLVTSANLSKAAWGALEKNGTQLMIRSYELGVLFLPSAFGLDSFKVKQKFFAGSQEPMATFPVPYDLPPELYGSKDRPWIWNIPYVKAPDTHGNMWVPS
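E. coli-derived human Tdp1, 1 nM final. Cpd preinc 15 min RT; substrate 15 nM final, 5 min RT; AS bead mix 10 ug/ml final, 10 min RT. Signal loss = tyrosine-FITC cleavage. No-enzyme wells = max signal.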
DT40 TDP1 CPT: qHTS for Inhibitors of human tyrosyl-DNA phosphodiesterase 1 (TDP1): qHTS in cells in presence of CPT. chicken DT40 Tdp1-/-;hTDP1 cells + 20 nM CPT, ATP luminescence, 48 h. Potency, µM (top dose mostly 46.2 µM), inactives show at the highest dose activity change, negative = growth inhibition, actives largely listed as inhibitors. 12% of 420,000 active. AID 686979, 2013; note: potency is the fitted concentration of half-maximal effect; % is set by controls: 0 for no effect and ±100 for the full control effect; nearly all actives have a fitted effect of over 55% in size
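Chicken DT40 Tdp1-/- cells stably complemented with human TDP1 were seeded at 400 cells/well in medium containing 20 nM camptothecin, exposed to pin-transferred compounds, and grown at 37 °C for at least 48 hr. Viability was read as ATP luminescence.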
Numbers without * were called inactive; i = inactive; ? = inconclusive; / = no result shown; [ ] = remark or other dose. Only some compounds are listed: those with a hit (about 18% of all), similar ones and a draw of the others. Unless noted, calls come from the whole dose curve; as a rule, active = well fitted curve in the direction sought with a large enough effect; inconclusive = small, poorly fitted or top-dose-only effect, or another doubt; inactive = no such curve, though single readings can be large; an effect the other way counts as inactive or inconclusive.

SMILES	TGFb SMAD3 inh	IL1B secr inh	HepG2 viability	TDP1 cell noCPT	TDP1 inh	DT40 TDP1 CPT
CCOc1ccc(N(Cc2ccc(OC)c(OC)c2)C(=O)c2ccco2)cc1	-17%	6	-54%	18µM*	0%	?
C=CCNC(=S)N/N=C/c1ccc(-c2ccc(OC)cc2)o1	?	-3	-39%	4.6µM*	7%	4.1µM*
CC(=O)Nc1ccc(S(=O)(=O)N2CCc3c(Cl)cccc3C2)cc1	?	3	-33%	?	-1%	-28%
CCN(CC)S(=O)(=O)c1ccc(S(=O)(=O)N2CCCC(C(=O)NC3CC3)C2)cc1 (centres undefined)	-24%	19	-3%	5.8µM*	/	1.3µM*
CCC(=O)c1ccc(OCC(O)Cn2c(C)nc3ccccc32)cc1 (centres undefined)	-26%	24	0%	18µM*	3%	18µM*
Cc1nn(CC(=O)NCCCN2CC(C)CC(C)C2)c(=O)c2cccn12 (centres undefined)	3%	7	0%	31%	4%	-2%
O=C(Nc1nc(-c2ccccn2)cs1)c1ccco1	-29%	74	-31%	1.6µM*	10%	5.2µM*
O=S(=O)(Nc1ccc(NS(=O)(=O)c2ccccc2)cc1)c1ccccc1	2%	-19	-5%	?	/	-15%
CCN(CC)C(=O)Oc1ccc2ccccc2c1Br	2%	-60*	-6%	?	-7%	-6%
COc1ccc(CNCC(O)COc2cccc3c2OC(C)(C)C3)cc1 (centres undefined)	-10%	?	-27%	8.2µM*	2%	9.2µM*
COc1ccc(-n2c(C)c(C)c3c(N)ncnc32)cc1	0%	4	-2%	?	7%	?
CN(C(=O)c1cccc(NC(=O)Cc2ccc(NC(=O)C3CCCN(S(=O)(=O)c4cccc([N+](=O)[O-])c4)C3)cc2)c1)C1CCC1 (centres undefined)	-13%	12	6%	?	/	?
CCCn1c(CN(Cc2ccccc2)Cc2ccccc2)nc2c1c(=O)n(C)c(=O)n2C	-13%	-15	-19%	15µM*	3%	23µM*
Cc1ccc(CNC(=O)CCSCc2cnn(-c3ccccc3)c2-n2cccc2)cc1	?	/	-31%	15µM*	3%	18µM*
Cc1ccc(-c2noc(CN(C3CCCCC3)S(=O)(=O)c3ccc(C)cc3)n2)cc1	-19%	/	-19%	10µM*	0%	13µM*
Cc1ccc(S(=O)(=O)NC(=O)C2CCCCC2)cc1	0%	9	-1%	10%	0%[56.1 µM]	-1%
NC(=O)C1CCN(S(=O)(=O)c2cc3c(cc2Cl)NC(=O)CO3)CC1	0%	/	2%	-2%	3%	8%
O=C(CSc1ccccn1)NC1CCCc2c1cnn2-c1ccccc1F (centres undefined)	-8%	24	-18%	16µM*	/	-26%
O=C(Nc1ccccc1)Nc1ccccc1Br	8%	-9	-26%	?	-1%	15µM*
Cc1ccsc1C1Nc2ccc3ncccc3c2C2=C1C(=O)CC(C)(C)C2 (centres undefined)	?	4	-44%	?	0%	13µM*
Cc1sc2ccccc2[n+]1C	-6%	/	-9%	3.2µM*	/	4µM*
COc1ccccc1N1CCN(C(=O)c2cccs2)CC1	-4%	-14	-14%	-4%	/	-20%
COC(=O)c1ccccc1S(=O)(=O)N1CCC(C(=O)NC2CCCCC2)CC1	-9%	-3	-8%	7%	0%	7%
Cc1ccc(C(=O)N/N=C/c2ccc(OC(=O)c3ccccc3Cl)cc2)cn1	?	-2	-26%	?	/	?
Cc1cc(C)cc(NC(=O)Cn2cc(C(=O)C3CCCCC3)c3ccccc32)c1	-2%	/	-24%	23µM*	-2%	18µM*
SMILES	TGFb SMAD3 inh	IL1B secr inh	HepG2 viability	TDP1 cell noCPT	TDP1 inh	DT40 TDP1 CPT
CCCN1C(=O)/C(=C\C=C2/Sc3ccccc3N2CC)SC1=S	/	/	/	/	5%	/
Cc1ccc(C(O)CN2C3=NCCN3c3ccccc32)cc1 (centres undefined)	-24%	-10	5%	16µM*	10%	23µM*
O=C(Nc1cccc(C(=O)NC2CCCC2)c1)c1ccccc1	5%	?	-7%	?	4%[56.1 µM]	?
Cn1c(CSCc2ccc(Cl)cc2)nnc1SCC(=O)Nc1nccs1	-14%	-2	6%	?	-3%	?
CCOc1ccc(-c2nc(C(N)=O)c3c(n2)n(-c2ccc4c(c2)OCO4)c(=O)n3CC)cc1	0%	/	3%	-17%	6%	13%
O=C(N/N=C/c1ccc(Cl)cc1Cl)c1ccncc1	-10%	-4	-19%	0%	2%	15%
CCOc1ccc(CCNC(=O)Cn2c(-c3nonc3N)nc3ccccc32)cc1OCC	2%	-3	-26%	13µM*	7%	10µM*
COc1ccc(C(=O)CN2C(=O)N(c3cc(C)cc(C)c3)S(=O)(=O)c3ccccc32)cc1	-18%	/	-7%	?	1%	?
Cc1ccc2c(c1)cc(CN(Cc1cccnc1)C(=O)c1ccccc1)c1nnnn12	-13%	-2	-1%	0%	0%	-10%
COc1ccccc1NC(=O)Nc1ccccc1Br	-1%	-14	0%	?	0%	18µM*
COc1ccccc1-c1cncnc1Nc1ccccc1	/	/	/	-5%	/	?
Cc1ccc(-c2nc3ccc(Cl)cn3c2Nc2ccc3c(c2)OCCO3)s1	11%	/	-30%	?	7%	18µM*
